Test [1] has as its target T1, Mitogen-activated protein kinase 12 (Homo sapiens) (UniProt P53778).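 Note: values are averaged p38gamma kinase inhibition readings, compounds tested at 1 µM.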
T1 sequence (whole entry): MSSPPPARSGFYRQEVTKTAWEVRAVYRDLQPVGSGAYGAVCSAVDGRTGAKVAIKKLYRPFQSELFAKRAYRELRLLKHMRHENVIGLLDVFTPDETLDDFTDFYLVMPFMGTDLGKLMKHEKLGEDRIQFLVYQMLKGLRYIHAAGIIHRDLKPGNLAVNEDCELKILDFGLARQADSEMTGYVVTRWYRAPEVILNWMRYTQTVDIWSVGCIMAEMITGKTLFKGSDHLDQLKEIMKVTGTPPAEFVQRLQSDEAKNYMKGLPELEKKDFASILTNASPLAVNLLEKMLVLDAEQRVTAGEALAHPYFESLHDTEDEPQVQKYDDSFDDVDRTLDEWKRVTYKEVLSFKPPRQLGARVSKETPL
The following applies: at 1 µM.

For test [2], the target named is SRSF protein kinase 1 (Homo sapiens) (UniProt Q96SB4). The following applies: at 0.1 µM.
The target is the same in test [3]. The conditions noted are these: at 1 µM.
The target of test [4] is Phosphatidylinositol 4,5-bisphosphate 3-kinase catalytic subunit alpha isoform (Homo sapiens) (UniProt P42336). The conditions noted are these: at 0.1 µM.
Test [5] shares this target. The following applies: at 1 µM.
Test [6] deals with T2, Phosphatidylinositol 4,5-bisphosphate 3-kinase catalytic subunit delta isoform (Homo sapiens) (UniProt O00329).
T2 sequence (whole entry): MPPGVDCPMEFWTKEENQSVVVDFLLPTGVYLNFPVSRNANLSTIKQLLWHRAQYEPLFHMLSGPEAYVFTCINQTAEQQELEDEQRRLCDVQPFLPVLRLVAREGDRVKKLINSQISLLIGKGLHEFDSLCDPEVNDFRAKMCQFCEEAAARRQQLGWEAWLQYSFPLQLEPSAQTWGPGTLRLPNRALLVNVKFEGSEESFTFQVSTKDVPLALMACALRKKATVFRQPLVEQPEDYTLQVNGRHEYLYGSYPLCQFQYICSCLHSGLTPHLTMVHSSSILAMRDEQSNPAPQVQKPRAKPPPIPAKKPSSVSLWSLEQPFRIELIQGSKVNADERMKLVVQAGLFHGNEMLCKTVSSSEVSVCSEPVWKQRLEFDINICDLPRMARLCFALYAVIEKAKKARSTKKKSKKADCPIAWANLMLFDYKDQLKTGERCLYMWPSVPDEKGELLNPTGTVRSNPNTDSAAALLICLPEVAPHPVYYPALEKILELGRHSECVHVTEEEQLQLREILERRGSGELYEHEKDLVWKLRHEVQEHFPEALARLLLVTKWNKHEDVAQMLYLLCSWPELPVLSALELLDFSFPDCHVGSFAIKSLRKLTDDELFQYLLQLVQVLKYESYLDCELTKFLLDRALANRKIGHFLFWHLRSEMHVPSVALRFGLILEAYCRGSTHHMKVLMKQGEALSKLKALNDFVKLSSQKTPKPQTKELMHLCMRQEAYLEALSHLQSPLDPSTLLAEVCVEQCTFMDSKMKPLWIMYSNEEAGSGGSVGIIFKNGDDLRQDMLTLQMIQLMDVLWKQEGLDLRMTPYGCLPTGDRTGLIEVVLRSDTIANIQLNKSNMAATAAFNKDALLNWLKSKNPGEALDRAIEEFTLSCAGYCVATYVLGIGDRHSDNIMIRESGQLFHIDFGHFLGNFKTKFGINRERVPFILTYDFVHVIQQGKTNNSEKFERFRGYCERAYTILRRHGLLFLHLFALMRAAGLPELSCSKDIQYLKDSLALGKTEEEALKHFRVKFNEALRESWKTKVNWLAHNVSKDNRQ
The following applies: at 0.1 µM.

Test [7] has as its target T2, Phosphatidylinositol 4,5-bisphosphate 3-kinase catalytic subunit delta isoform (Homo sapiens). The conditions noted are these: at 1 µM.
In test [8] the target is Phosphatidylinositol 4-kinase beta (Homo sapiens) (UniProt Q9UBF8). The following applies: at 0.1 µM.
Test [9] has the same target. The following applies: at 1 µM.
The target in test [10] is Sphingosine kinase 1 (Homo sapiens) (UniProt Q9NYA1). The conditions noted are these: at 0.1 µM.
The target is the same in test [11]. The following applies: at 1 µM.
Test [12] concerns the target T3, Sphingosine kinase 2 (Homo sapiens) (UniProt Q9NRA0).
T3 sequence (whole entry): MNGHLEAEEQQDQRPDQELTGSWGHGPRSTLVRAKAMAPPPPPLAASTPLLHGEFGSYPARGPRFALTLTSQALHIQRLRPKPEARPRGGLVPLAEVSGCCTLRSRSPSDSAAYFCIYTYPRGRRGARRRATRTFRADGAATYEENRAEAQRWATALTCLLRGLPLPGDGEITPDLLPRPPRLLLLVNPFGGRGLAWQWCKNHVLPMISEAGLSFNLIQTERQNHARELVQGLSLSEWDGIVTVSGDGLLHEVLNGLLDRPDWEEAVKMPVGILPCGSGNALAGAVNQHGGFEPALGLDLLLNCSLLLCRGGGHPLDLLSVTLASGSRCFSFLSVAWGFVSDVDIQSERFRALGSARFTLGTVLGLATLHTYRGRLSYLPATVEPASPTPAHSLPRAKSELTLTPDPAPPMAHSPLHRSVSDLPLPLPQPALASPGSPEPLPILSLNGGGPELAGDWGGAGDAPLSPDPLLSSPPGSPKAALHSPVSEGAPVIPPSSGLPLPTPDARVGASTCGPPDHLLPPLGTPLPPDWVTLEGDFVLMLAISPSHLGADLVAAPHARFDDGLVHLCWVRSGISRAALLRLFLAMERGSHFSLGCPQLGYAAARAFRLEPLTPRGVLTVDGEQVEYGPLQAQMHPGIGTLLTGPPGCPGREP
The following applies: at 0.1 µM.

In test [13] the target is T3, Sphingosine kinase 2 (Homo sapiens). The conditions noted are these: at 1 µM.
The target in test [14] is Casein kinase II subunit alpha (Homo sapiens) (UniProt P68400). The following applies: at 0.1 µM.
Test [15] has the same target. The conditions noted are these: at 1 µM.
For test [16], the target named is T4, Inhibitor of nuclear factor kappa-B kinase subunit alpha (Homo sapiens) (UniProt O15111).
T4 sequence (whole entry): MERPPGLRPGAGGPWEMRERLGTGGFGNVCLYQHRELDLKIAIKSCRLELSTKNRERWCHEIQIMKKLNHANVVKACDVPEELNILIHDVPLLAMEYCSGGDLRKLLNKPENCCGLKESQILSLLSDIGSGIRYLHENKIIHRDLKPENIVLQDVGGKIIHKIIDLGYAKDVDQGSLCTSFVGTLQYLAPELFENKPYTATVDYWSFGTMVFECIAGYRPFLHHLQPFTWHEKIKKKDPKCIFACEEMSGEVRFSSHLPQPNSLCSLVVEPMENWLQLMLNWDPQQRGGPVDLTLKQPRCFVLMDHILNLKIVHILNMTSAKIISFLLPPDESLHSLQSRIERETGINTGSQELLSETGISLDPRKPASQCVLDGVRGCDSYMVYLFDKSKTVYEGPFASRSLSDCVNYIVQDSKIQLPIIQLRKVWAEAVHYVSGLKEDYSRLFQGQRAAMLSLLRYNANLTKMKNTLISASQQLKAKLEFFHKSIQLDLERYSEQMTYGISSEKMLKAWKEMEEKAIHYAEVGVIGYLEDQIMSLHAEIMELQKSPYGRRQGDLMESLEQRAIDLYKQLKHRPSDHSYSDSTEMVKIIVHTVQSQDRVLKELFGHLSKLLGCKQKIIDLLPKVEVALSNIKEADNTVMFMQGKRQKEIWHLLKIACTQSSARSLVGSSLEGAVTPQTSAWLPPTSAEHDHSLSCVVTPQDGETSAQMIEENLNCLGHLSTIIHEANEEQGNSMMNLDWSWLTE
The following applies: at 0.1 µM.

Test [17] deals with T4, Inhibitor of nuclear factor kappa-B kinase subunit alpha (Homo sapiens). The conditions noted are these: at 1 µM.
Test [18] concerns the target T5, Inhibitor of nuclear factor kappa-B kinase subunit beta (Homo sapiens) (UniProt O14920).
T5 sequence (whole entry): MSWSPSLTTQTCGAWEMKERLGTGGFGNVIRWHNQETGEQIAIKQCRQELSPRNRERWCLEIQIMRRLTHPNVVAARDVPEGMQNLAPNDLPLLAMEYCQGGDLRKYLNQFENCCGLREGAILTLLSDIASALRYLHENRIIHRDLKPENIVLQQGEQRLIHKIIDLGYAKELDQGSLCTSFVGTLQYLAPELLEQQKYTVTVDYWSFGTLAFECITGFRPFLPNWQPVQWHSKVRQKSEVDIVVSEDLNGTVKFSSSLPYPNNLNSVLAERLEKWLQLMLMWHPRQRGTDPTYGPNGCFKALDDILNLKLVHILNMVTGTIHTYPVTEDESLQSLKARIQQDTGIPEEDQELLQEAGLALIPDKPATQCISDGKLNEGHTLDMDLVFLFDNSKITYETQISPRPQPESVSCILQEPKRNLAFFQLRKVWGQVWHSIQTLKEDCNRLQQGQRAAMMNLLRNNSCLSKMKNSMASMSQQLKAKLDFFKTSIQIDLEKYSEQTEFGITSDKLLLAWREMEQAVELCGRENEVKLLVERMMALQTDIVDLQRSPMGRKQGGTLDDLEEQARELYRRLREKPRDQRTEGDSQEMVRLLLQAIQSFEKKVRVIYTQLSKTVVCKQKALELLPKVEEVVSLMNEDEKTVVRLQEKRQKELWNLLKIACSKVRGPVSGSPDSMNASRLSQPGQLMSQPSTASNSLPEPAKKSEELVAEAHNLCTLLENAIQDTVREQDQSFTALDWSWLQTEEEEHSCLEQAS
The following applies: at 0.1 µM.

The target in test [19] is T5, Inhibitor of nuclear factor kappa-B kinase subunit beta (Homo sapiens). The conditions noted are these: at 1 µM.
The target of test [20] is T6, Inhibitor of nuclear factor kappa-B kinase subunit epsilon (Homo sapiens) (UniProt Q14164).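 Note: mean inhibition of IKKε reported, from the GSK PKIS dataset.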
T6 sequence (whole entry): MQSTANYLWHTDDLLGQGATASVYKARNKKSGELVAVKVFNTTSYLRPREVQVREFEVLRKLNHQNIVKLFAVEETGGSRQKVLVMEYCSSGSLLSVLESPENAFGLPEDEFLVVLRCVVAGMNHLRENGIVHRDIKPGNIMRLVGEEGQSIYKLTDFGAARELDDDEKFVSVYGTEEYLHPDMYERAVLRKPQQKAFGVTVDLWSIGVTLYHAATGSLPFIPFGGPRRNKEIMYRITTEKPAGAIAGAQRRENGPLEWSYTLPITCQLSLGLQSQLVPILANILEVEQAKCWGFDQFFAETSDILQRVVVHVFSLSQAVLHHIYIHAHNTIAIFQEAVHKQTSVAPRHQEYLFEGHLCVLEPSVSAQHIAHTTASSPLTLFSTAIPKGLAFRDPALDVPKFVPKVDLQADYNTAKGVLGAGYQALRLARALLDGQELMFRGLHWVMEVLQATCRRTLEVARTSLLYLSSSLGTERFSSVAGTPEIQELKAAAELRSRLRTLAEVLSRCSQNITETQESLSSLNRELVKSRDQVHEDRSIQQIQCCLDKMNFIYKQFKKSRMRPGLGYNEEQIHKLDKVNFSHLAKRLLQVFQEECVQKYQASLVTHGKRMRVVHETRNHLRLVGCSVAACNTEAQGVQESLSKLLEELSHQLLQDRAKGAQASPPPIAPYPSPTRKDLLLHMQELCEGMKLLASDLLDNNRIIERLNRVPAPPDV
The conditions noted are these: at 0.1 µM.

As usually defined, the inhibition is the change of the read-out against control, counted positive when it falls.

SRSF protein kinase 1 (Homo sapiens), sequence (Q96SB4 whole entry): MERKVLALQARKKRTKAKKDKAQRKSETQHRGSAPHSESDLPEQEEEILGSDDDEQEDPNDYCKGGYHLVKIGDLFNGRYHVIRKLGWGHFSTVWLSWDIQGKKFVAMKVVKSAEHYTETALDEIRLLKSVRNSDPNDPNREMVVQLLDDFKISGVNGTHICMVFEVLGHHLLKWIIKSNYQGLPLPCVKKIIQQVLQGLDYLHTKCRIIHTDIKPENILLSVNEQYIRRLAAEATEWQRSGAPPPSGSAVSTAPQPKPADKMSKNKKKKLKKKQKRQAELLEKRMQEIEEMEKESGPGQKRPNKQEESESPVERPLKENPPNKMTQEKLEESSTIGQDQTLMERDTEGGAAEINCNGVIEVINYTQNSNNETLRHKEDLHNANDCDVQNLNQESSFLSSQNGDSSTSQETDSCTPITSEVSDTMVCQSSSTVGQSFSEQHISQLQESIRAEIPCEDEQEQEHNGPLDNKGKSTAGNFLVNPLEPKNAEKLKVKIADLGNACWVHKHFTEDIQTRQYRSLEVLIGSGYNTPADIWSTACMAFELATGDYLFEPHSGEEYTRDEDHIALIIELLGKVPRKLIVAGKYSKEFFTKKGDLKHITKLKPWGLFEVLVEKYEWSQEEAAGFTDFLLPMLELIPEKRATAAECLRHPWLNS
Casein kinase II subunit alpha (Homo sapiens), sequence (P68400 whole entry, looked up): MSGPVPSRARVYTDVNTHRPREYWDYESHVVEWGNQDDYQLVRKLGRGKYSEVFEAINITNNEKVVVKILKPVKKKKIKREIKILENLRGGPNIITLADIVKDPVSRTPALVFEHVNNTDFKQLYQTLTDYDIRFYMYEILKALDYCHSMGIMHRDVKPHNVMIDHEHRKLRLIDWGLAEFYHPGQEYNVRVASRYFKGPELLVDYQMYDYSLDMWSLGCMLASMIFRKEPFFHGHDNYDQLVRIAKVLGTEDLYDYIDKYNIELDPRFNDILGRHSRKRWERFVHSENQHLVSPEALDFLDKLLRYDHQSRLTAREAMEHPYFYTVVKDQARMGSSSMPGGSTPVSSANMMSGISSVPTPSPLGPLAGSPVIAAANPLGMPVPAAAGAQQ
Sphingosine kinase 1 (Homo sapiens), sequence (Q9NYA1 whole entry): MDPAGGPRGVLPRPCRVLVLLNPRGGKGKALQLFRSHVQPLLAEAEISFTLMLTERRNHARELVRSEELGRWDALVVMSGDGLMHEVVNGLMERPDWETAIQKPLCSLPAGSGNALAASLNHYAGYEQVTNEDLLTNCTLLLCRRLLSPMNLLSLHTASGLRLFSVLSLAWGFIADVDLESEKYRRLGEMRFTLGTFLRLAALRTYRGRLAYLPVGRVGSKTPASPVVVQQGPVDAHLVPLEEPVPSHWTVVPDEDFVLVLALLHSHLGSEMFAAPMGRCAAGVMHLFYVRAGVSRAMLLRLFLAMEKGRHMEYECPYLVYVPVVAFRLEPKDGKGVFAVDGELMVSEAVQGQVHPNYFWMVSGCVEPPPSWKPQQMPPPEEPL
Phosphatidylinositol 4,5-bisphosphate 3-kinase catalytic subunit alpha isoform (Homo sapiens), sequence (P42336 whole entry, canonical isoform): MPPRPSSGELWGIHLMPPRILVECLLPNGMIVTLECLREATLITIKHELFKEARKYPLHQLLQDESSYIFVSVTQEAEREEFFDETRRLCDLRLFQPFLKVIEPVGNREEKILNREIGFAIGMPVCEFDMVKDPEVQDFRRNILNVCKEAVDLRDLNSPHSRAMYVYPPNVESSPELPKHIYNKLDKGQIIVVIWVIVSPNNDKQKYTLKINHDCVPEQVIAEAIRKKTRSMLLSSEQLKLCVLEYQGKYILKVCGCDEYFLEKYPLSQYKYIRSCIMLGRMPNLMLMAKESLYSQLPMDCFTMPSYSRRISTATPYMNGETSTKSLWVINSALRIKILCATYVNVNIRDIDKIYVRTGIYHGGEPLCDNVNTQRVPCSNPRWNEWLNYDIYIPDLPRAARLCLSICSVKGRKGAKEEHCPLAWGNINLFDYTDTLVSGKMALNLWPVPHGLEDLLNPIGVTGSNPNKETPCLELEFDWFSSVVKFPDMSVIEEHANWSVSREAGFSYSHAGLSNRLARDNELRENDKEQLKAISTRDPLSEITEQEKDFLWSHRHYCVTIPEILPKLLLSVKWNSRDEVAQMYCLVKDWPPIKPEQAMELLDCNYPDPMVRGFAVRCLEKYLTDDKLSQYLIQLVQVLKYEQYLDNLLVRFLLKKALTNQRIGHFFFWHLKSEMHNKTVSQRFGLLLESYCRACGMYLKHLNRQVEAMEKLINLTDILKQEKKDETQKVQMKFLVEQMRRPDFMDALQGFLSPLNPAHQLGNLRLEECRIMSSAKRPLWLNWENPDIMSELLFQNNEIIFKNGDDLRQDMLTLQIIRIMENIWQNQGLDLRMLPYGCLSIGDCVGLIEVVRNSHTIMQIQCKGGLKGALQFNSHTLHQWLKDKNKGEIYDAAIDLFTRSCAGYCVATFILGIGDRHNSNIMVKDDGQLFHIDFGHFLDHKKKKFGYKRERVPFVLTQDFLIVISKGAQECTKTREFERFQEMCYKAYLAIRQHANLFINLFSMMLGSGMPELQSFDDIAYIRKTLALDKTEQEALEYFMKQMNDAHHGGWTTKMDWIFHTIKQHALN
Phosphatidylinositol 4-kinase beta (Homo sapiens), sequence (Q9UBF8 2-816 limits assumed): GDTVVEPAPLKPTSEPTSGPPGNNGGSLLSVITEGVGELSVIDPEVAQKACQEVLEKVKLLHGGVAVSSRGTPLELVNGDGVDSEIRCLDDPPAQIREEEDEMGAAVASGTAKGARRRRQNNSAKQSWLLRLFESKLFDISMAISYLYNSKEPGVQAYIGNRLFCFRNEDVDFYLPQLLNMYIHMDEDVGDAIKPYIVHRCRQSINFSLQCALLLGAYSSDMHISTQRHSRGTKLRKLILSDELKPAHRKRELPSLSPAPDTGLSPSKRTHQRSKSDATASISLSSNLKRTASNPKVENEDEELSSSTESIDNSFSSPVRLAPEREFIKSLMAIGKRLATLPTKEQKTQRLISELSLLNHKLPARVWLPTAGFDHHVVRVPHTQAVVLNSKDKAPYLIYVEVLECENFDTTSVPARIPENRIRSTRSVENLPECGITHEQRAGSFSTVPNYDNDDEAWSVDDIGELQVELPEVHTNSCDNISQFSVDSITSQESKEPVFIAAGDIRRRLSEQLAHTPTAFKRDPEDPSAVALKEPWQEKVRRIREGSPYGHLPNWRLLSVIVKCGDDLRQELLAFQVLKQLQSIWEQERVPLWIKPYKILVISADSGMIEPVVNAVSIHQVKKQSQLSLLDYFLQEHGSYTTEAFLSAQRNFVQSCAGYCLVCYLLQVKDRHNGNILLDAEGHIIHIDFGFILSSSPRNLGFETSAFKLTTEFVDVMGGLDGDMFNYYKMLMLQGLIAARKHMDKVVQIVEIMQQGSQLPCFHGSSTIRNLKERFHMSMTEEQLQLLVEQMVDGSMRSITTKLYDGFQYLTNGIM

In the case of `Cc1ccc2c(-c3ccnc(Nc4ccc5c(c4)OCCO5)n3)c(-c3ccc(C(F)(F)F)cc3)nn2n1`, the inhibition in test [1] was 0.43%; in [2], -1.35%; in test [3] it was -3.21%; in test [4], -1.09%; in test [5], -0.65%; in test [6] it was 0.68%. Moreover, the inhibition in [7] was 0.76%; in test [8], 6.55%; in test [9] it was -2.49%; in test [10] it was 0%; in [11], -4.65%; in test [12], -0.54%. Also, the inhibition was 1.85% in test [13]; 9.31% in test [14]; 1.49% in test [15]; 0.44% in test [16]; 0.46% in test [17]; -1.92% in test [18]. Moreover, the inhibition in test [19] was -5.04%; in [20], 4.65%.

In the case of `COc1cc(Nc2nccc(-c3cnn4ncccc34)n2)cc(OC)c1`, the inhibition is 5.11% in test [1]; -0.28% in test [2]; 4.85% in test [3]; 2.19% in [4]; 20.5% in test [5]; 6.1% in test [6]. Moreover, the inhibition in [7] is 35%; in test [8] it was -0.41%; in test [9], 14.9%; in [10], 0%; in test [11], 0.57%; in test [12], 0%. Moreover, the inhibition in test [13] is 0.21%; in test [14] it was 8.84%; in [15], 42.7%; in test [16], 17.4%; in [17] it was 71.4%; in [18], 5.71%. In addition, the inhibition in test [19] is 24.5%; in test [20], 5.75%.

The record behind these values is ChEMBL document CHEMBL1961873, “Compounds: GSK PKIS; Assays: Nanosyn kinase panel” (2012).
